Screens as filed in PubChem.
The list is not random: actives were taken first. Their share in the collection is about 3.6%.
mHTT-CaM PPI inh: mutant huntingtin-calmodulin interaction inhibitors – biochemical, AlphaScreen, primary screen; 190,000 compounds, 3.6% hits; AlphaScreen His-mHTT/GST-CaM binding, luminescence; inhibition, % at 15 µM;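 also: 0% = both proteins with DMSO and 100% = one protein alone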
Pf apPOL inh: Pf-apPOL inhibitors, biochemical, fluorescence. Recombinant Pf-apPOL, molecular beacon fluorescence, 1.5 h. 210,000 compounds, 0.25% hits. inhibition, % at 10 µM. Plasmodium falciparum apicoplast DNA polymerase (apPOL)
* hit, by the source's call; . = no result shown; ! = repeats disagree. Rule as the data show it: active = inhibition above about 50%; inactive = the rest.

SMILES | mHTT-CaM PPI inh | Pf apPOL inh
COc1cccc(CNC(=O)C2(C)CCCN(C(=O)c3ccc(C)cc3)C2)c1 (stereo unspecified) | 3 | 0
COc1cc(C(=O)N2CCC(CC(=O)NCCC3=CCCCC3)CC2)cc(OC)c1OC | 3 | -3
N#Cc1c(SCc2c(Cl)cccc2Cl)nsc1SCc1c(Cl)cccc1Cl | . | -2
COc1ccccc1CN1CCc2nc(N3CCN(c4ccccc4)CC3)ncc2C1 | 24 | 2
Cc1ccccc1C(=O)Nc1ccc2c(c1)Cc1ccccc1-2 | 3 | 7
Cc1ccc(N(C(=O)Cc2ccccc2)C2C=CS(=O)(=O)C2)cc1Cl (stereo unspecified) | -4 | 3
O=C(c1cccs1)N1CCC(c2nc(C3CC3)n[nH]2)CC1 | -1 | 2
CC(C)C(=O)NC(c1ccco1)c1cc([N+](=O)[O-])c2cccnc2c1O (stereo unspecified) | 100* | -19
CCOc1cccc2cc(C(=O)Nc3nnc(-c4ccno4)o3)oc12 | 14 | 79*
Cc1ccc(CNC(=O)CCS(=O)(=O)Cc2ccc(F)cc2Cl)cc1 | -4 | -17
C/C=C(\C)CN1CCN(C/C=C/c2ccccc2)CC1 | 7 | 7
c1ccc2c3c([nH]c2c1)CCCC3 | 37 | .
O=C(c1ccc([N+](=O)[O-])cc1)N1N=C(C(F)(F)F)CC1(O)c1ccncc1 (stereo unspecified) | 26 | -6
O=C1C(c2ccc(Cl)cc2)N(C2CCCC2)C(=O)CN1C1CCCCCC1 (stereo unspecified) | -11 | -12
Cc1cc(C(c2cc(C)c(N)c(C)c2)c2ccco2)cc(C)c1N | 46 | -3
O=C(OCn1nnc2ccccc2c1=O)c1ccccc1[N+](=O)[O-] | -13 | 7
NNc1ncnc2ccccc12 | 100* | .
CC1=NN(c2cccc(Br)c2)C(=O)/C1=C/c1ccc(N(C)C)cc1 | 24 | -5
CCc1ccccc1N(CC(=O)Nc1ccc(F)cc1F)S(=O)(=O)c1ccccc1 | 81* | -8
C=CCOc1ccccc1CNc1ccc(C)cc1 | 54* | 0
O=C(NCCc1ccncc1)C1CCc2sc(C(=O)N3CCOCC3)cc2C1 (stereo unspecified) | 0 | -7
O=C(O)c1cc(NS(=O)(=O)c2ccc(Cl)cc2)cc(C(=O)O)c1 | -3 | 71*
O=C(Cc1ccc(F)cc1)Nc1cc(Cl)cc(Cl)c1 | -6 | -12
Cc1ccc(-c2ccc(C=C3C(=O)OC(C)(C)OC3=O)o2)cc1 | 7 | 4
COc1ccc(CC(=O)NC2C3CC4CC(C3)CC2C4)cc1OC (stereo unspecified) | 5 | -3
SMILES | mHTT-CaM PPI inh | Pf apPOL inh
Cc1cc(=O)n(-c2cccc(C(F)(F)F)c2)n1C | -3 | 20
COc1ccccc1CNS(=O)(=O)c1ccc(C)c([N+](=O)[O-])c1 | -1 | -1
O=C(c1ccccc1)N1CCCC(c2ccnc(-c3ccccc3)n2)C1 (stereo unspecified) | 31 | -3
C=CCOc1c(Br)cc(/C=C2\C(=O)ON=C2C)cc1OC | 21 | -2
CCOc1ccc(NC(=O)CN2C(=O)NC3(CCC(C)CC3)C2=O)cc1 (stereo unspecified) | 5 | -1
O=C(c1ccc(F)c(Cl)c1)N1CCC(n2c(-c3ccoc3)nc3cccnc32)C1 (stereo unspecified) | 99* | -3
CC(=O)N1CCN(C(=O)C2CCCN(c3cnn(C)c(=O)c3)C2)CC1 (stereo unspecified) | -3 | -8
O=C(Nc1cccc(F)c1)N1CCn2cccc2C1Cc1ccccc1 (stereo unspecified) | 6 | -1
O=C(Nc1ccc(Cl)cc1)NC1CCCC1 | -12 | -8
COc1cc(Cl)ccc1C(=O)N1CCCC1COc1ccc(C(=O)NC(C)C)cc1 (stereo unspecified) | 2 | -3
Oc1c(C(Nc2ccccn2)c2ccccc2F)ccc2cccnc12 (stereo unspecified) | 100* | -1
CN(C)C(CNC(=O)NCc1cccs1)c1cn(C)c2ccccc12 (stereo unspecified) | -15 | -6
CCOc1ccccc1N1CCN(CC(O)c2ccc(C)cc2)CC1 (stereo unspecified) | -2 | -4
COc1cc(C2Nc3ccc([N+](=O)[O-])cc3C3C=CCC32)cc(OC)c1OC (stereo unspecified) | 71* | 2
N#CC(=NNc1ccc(OC(F)(F)F)cc1)C(=O)c1ccsc1 | . | -3
O=C1Nc2ccccc2/C1=C/C(=O)c1ccc([N+](=O)[O-])cc1 | 13 | 0
N=c1c(C(=O)NCc2ccccc2)cc2c(=O)n3ccccc3nc2n1Cc1ccco1 | 85* | 11
CCCCC[C@H]1CN(Cc2ccc(OC)cc2)C(=O)[C@@H]1CC(=O)NCc1ccccc1 | 54* | 2
CCCC1=NN(c2ccccc2)C(=O)/C1=C\c1cc(Cl)c(O)c(OC)c1 | 66* | -6
CCCC(C)C(=O)Nc1ccc(Br)cc1 (stereo unspecified) | -14 | -4
CC(C)CCn1c(N2CCCC(C(=O)N3CCCC3)C2)nc2ccccc21 (stereo unspecified) | 55* | -6
CCCCn1c(=N)c(S(=O)(=O)c2ccccc2)cc2c(=O)n3ccccc3nc21 | -6 | -15
CCCN1CCN(c2ncc3c(n2)CCN(Cc2cccc(OC)c2)C3)CC1 | 9 | -2
CC1=NN(C(=O)c2cccc([N+](=O)[O-])c2)C(O)(c2ccc(Cl)cc2)C1 (stereo unspecified) | 59* | 1
CC(C)(C)NC(=O)C(=O)NCC1CCN(C(=O)COc2ccccc2)CC1 | -12 | -7
SMILES | mHTT-CaM PPI inh | Pf apPOL inh
Cc1cc2c(N3CCCC(C(=O)NCc4ccccc4Br)C3)nccc2s1 (stereo unspecified) | 12 | -8
O=C1/C(=C/c2ccc([N+](=O)[O-])cc2)C=C(c2ccccc2)N1c1ccccc1O | 24 | 8
COc1ccc(N2CC(CNS(=O)(=O)c3ccc4c(c3)CCCC4)CC2=O)cc1 (stereo unspecified) | 14 | -6
O=C1OC(c2ccc(F)cc2)=N/C1=C/c1cccc([N+](=O)[O-])c1 | 8 | -2
CCCN1C(=O)Cc2cc(C(=O)N3CCOCC3)ccc21 | -2 | 1
Cc1cc(/C=C2\C(=O)NC(=O)N(c3ccccc3)C2=O)c(C)n1-c1cccc([N+](=O)[O-])c1 | 59* | 3
COc1ccc(CCNC(C)=O)cc1 | -6 | 0
O=S(=O)(NC1CCN(Cc2ccccc2)CC1)c1ccc2nc(-c3ccccc3)[nH]c2c1 | 87* | -12
O=C1NCCN(Cc2ccccc2)C1=O | -1 | -6
Cc1ccc(C(=O)N2CCC(c3nc(-c4ccncc4)n[nH]3)CC2)s1 | 12 | 12
Cc1ccsc1C1C2=C(CCCC2=O)Nc2ncnn21 (stereo unspecified) | -4 | -3
COc1ccc(CNc2ccc3cn[nH]c3c2)cc1Br | 71* | -5
CC(C)(C)CC(C)(C)c1ccc(OCC(O)C[N+]2(C)CCCC2)cc1 (stereo unspecified) | 19 | -1
CNC(=O)c1cc(Nc2nnc(-c3ccc(C)c(S(N)(=O)=O)c3)c3ccccc23)ccc1OC | 27 | 6
CCn1c(N2CCC(C(=O)NCc3cccc(Cl)c3)CC2)cc(=O)n(C)c1=O | 59* | -2
COc1ccc(NC(=O)C2CC(=O)NC(Nc3nc(C)c4ccccc4n3)=N2)cc1 (stereo unspecified) | 33 | -13
CCn1cc(/C=C2\C(=O)NC(=O)N(c3ccc(F)cc3)C2=O)c2ccccc21 | 8 | -4
CC(C)CCNC(=O)CCC(=O)N1CC2CCCN2c2ccccc21 (stereo unspecified) | 13 | -7
O=C(Nc1cccc(O)c1)c1cc2n(n1)C(C(F)(F)F)CC(c1ccco1)N2 (stereo unspecified) | -3 | -1
